An excerpt weighted towards active compounds, which were near 12% of everything screened.
Pf growth 96h: P. falciparum growth inhibition at 96 hours; P. falciparum luciferase reporter growth, 96 h; Potency, µM (series often up to 28.7 µM), most hits filed as inhibitors; 6.9% of 320,000 active; AID 504834
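Compounds incubated with erythrocytes infected by luciferase-expressing P. falciparum (2% hematocrit, 0.05% parasitemia final) for 96 hours, 37 C in 5% CO2. Growth inhibition scored as decreased luciferase luminescence.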
AmpC no deterg: AmpC beta-lactamase inhibition without detergent. Potency, µM (doses to about 57.1 µM), actives largely listed as inhibitors. AmpC nitrocefin hydrolysis, absorbance 480 nm, 0.0001% Triton. P00811. AID 485341. 0.52% of 330,000 active; also: nearly all actives have a fitted effect of over 20% in size
Target sequence (P00811 whole entry, looked up): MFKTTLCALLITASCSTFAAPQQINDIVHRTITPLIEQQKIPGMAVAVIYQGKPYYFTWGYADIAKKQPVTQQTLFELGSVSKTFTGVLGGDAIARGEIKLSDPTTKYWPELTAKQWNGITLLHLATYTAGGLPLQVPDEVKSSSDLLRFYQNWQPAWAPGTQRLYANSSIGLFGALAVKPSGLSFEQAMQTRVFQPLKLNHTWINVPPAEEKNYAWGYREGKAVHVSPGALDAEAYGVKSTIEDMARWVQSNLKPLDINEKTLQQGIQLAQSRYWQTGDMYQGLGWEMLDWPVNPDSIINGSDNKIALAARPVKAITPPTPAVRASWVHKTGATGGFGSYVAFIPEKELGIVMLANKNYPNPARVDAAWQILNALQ
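20 mM phosphate pH 7.0 + 0.01% (detergent screen) or 0.0001% Triton X-100; 5.3 nM AmpC reagent; cpd preinc 15 min RT; nitrocefin (800 uM stock) to start; A480 q20 s × 4 min; Activity was normalised to no-enzyme and no-compound control wells.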
Sm TGR block: inhibitors of Schistosoma mansoni thioredoxin glutathione reductase | Q962Y6 | AID 485364 | 3% of 360,000 active | Potency, µM (titrated, usually from 114 µM), usual class: inhibitors | purified TGR, DTNB reduction, TNB absorbance 405 nm; also: nearly all actives have a fitted effect of over 60% in size
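Kinetic colorimetric format: TGR-catalysed, NADPH-driven DTNB reduction monitored via TNB absorbance. Enzyme dispensed at 20 nM; compound exposure 15 min at room temperature before reaction start.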
Pf growth 48h: inhibits P. falciparum growth in the first generation, 48 h | P. falciparum luciferase growth in erythrocytes, 48 h | Potency, µM (highest dose often 28.7 µM), actives largely listed as inhibitors | 5.9% of 310,000 active
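Read-out is firefly luciferase luminescence from an integrated reporter in P. falciparum, so falling signal marks reduced parasite growth. Infected erythrocytes were at 2% hematocrit and 0.1% parasitemia (final) in Albumax-supplemented RPMI 1640.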
SARS PLpro yeast: blocks SARS-CoV papain-like protease in a yeast assay | Potency, µM (doses to about 32.9 µM), usual class: activators | 0.19% of 330,000 active | S. cerevisiae expressing SARS-CoV PLpro, growth rescue | AID 485353; calls by dose curve; also: nearly all actives have a fitted effect of over 55% in size
AmpC inh detg: inhibitors of E. coli AmpC beta-lactamase with detergent; Potency, µM (titrated, usually from 114 µM), hits mostly inhibitors; AmpC hydrolysis of nitrocefin, absorbance 480 nm, 0.01% Triton; 0.041% of 370,000 active; P00811; AID 485294; also: nearly all actives have a fitted effect of over 25% in size
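20 mM phosphate pH 7.0 + 0.01% (detergent screen) or 0.0001% Triton X-100; 5.3 nM AmpC reagent; cpd preinc 15 min RT; nitrocefin (800 uM stock) to start; A480 q20 s × 4 min; Activity was normalised to no-enzyme and no-compound control wells.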
Each line names hits and unclear results; the compound was inactive in the other large screens. Unless noted, calls follow the shape of the dose curve; as a rule, active = well fitted curve in the direction sought with a large enough effect; inconclusive = small, poorly fitted or top-dose-only effect, or another doubt; inactive = no such curve, though single readings can be large; an effect the other way counts as inactive or inconclusive.

Cc1cc(C(=O)COc2cccc3cccnc23)c(C)n1C	Pf growth 96h 3.29µM, Pf growth 48h 11.7µM
COC(=O)C1=C(c2ccc(F)cc2OCc2ccccc2)C[C@@H]2CC[C@H]1N2C(=O)NCc1cccc(C(F)(F)F)c1	Pf growth 96h inconclusive, Pf growth 48h 4.7µM
CCOC(=O)C1CCN(Cc2nc3ccccc3c(=O)n2-c2ccc(F)cc2)CC1	Pf growth 96h inconclusive, AmpC inh detg inconclusive (no result: Pf growth 48h)
CCCOc1ccc(C(=O)NNC(=S)NC(=O)c2cc(-c3ccccc3)nc3ccccc23)cc1	AmpC no deterg 4.47µM
Cc1cccc(-n2c3nc(=O)[nH]c(=O)c-3cc3ccc(Cl)cc32)c1C	none (no result: Pf growth 96h, AmpC no deterg, Pf growth 48h, SARS PLpro yeast)
CC(=O)[C@@H]1[C@@H](C(=O)c2ccc(C)cc2)[C@]2(C(=O)Nc3ccccc32)[C@H]2C=Cc3cc(F)ccc3N12	Pf growth 96h inconclusive, Sm TGR block inconclusive, Pf growth 48h inconclusive
CC(=O)Nc1ccc(NS(=O)(=O)c2ccc3c(c2)oc(=O)n3C)cc1	SARS PLpro yeast inconclusive
Cc1ccccc1C(=O)OCc1cc(=O)n2nc(-c3cccs3)sc2n1	none (no result: Pf growth 96h, AmpC no deterg, Pf growth 48h, SARS PLpro yeast)
COc1ccc(NC(=O)COc2cccc3c2CCN(Cc2cccnc2)C3=O)c(OC)c1	Pf growth 96h 1.3µM, Pf growth 48h 5.2µM
O=C(O)c1ccc(CNCc2ccccc2Cl)s1	none (no result: Pf growth 96h, AmpC no deterg, Pf growth 48h, SARS PLpro yeast)
CC1=Cc2ccccc2C(C#N)N1C(=O)c1ccccc1 (centres undefined)	none
CCCCN(C)CCNC(=O)CCNC(=O)Cn1ccc2ccccc2c1=O	none
COc1ccc(NS(=O)(=O)c2ccc(C(=O)NCC3(N4CCOCC4)CCCCC3)cc2)cc1	none (no result: Pf growth 96h, Sm TGR block, Pf growth 48h, AmpC inh detg)
Clc1ccccc1CSc1nnc(/C=C/c2ccccc2)o1	none
OCCNc1nc(Nc2ccc(Br)cc2)nc2ccccc12	Pf growth 96h inconclusive, Pf growth 48h 0.93µM
CC(C)(C)c1nc(N2CCN(C(=O)c3ccco3)CC2)c2nnn(Cc3ccccc3Cl)c2n1	Pf growth 48h 1.7µM (no result: Pf growth 96h)
COc1cc(-c2oc3ccc(C)cc3c(=O)c2O)cc(OC)c1OC	none (no result: Pf growth 96h, AmpC no deterg, Pf growth 48h, SARS PLpro yeast)
CC(C)C(=O)Nc1nnc(SCC(=O)NC2CC2)s1	Pf growth 96h 5.22µM
COc1cccc(NC(=O)CN(C)C(=O)CCCc2nc3ccccc3c(=O)[nH]2)c1	AmpC inh detg inconclusive
CCc1ccc(-c2nc(CS(=O)CC(=O)NCCc3ccc(Cl)cc3)c(C)o2)cc1 (centres undefined)	Sm TGR block 32µM (no result: Pf growth 96h, AmpC no deterg, Pf growth 48h, SARS PLpro yeast)
Cc1oc(-c2cccc(Cl)c2)nc1CS(=O)(=O)CC(=O)NCc1ccccc1Cl	Sm TGR block inconclusive (no result: Pf growth 96h, AmpC no deterg, Pf growth 48h, SARS PLpro yeast)
CCNC1=C(Cl)C(=O)c2ccccc2C1=O	none (no result: Pf growth 48h)
O=c1c2ccccc2nc2n1CCS2(=O)=O	Sm TGR block 22µM
COC(=O)C1CC(=O)N(c2ccc(C)cc2)C1 (centres undefined)	AmpC inh detg inconclusive (no result: Sm TGR block)
COc1ccc(-c2c(-c3ccccc3OC)sc3ccccc23)cc1C=O	Pf growth 96h inconclusive, Sm TGR block inconclusive, Pf growth 48h inconclusive
CCOc1ccc(-n2c(-c3ccc(OC)cc3)c[n+]3c2CCCCC3)cc1	Pf growth 96h inconclusive, Pf growth 48h 0.74µM, AmpC inh detg inconclusive
O=C(/C=C/c1ccccc1)c1cc(Br)ccc(=O)c1O	Pf growth 96h inconclusive, Sm TGR block 3.2µM, SARS PLpro yeast 22µM, AmpC inh detg inconclusive (no result: Pf growth 48h)
O=C(COc1cccc2cccnc12)Nc1cccc(S(=O)(=O)N2CCCC2)c1	Pf growth 96h inconclusive, Pf growth 48h 10µM
COc1ccc2ccccc2c1CNCCc1ccccc1	Pf growth 48h 10µM
O=C(CN1CCN(C2CCCCC2)CC1)c1ccc2cc[nH]c2c1	Pf growth 96h 4.65µM, Sm TGR block 31.6µM (no result: Pf growth 48h)
CCCCOC(=O)c1c(N)n(-c2ccc(OC)cc2OC)c2nc3ccccc3nc12	none (no result: Pf growth 96h, AmpC no deterg, Pf growth 48h, SARS PLpro yeast)
C=CCSc1nc(O)c(C2OC(=O)c3c2ccc(OC)c3OC)c(=O)n1-c1ccccc1 (centres undefined)	Sm TGR block 3.98µM
CC#CCCC(=O)N1C=Cc2ccccc2C1C#N (centres undefined)	Sm TGR block inconclusive, Pf growth 48h 2.33µM
CCC(C)n1cnc2c(c1=O)c1nc3ccccc3nc1n2Cc1ccc2c(c1)OCO2 (centres undefined)	Pf growth 96h inconclusive, Pf growth 48h 3.7µM
FC(F)(F)C1=CC(c2ccc(Cl)cc2)=NCCN1	Pf growth 96h 2.6µM, Pf growth 48h inconclusive
CCc1nn2c(=O)c(S(=O)(=O)Nc3ccc(Br)cc3F)c(C)nc2s1	none (no result: Pf growth 96h, AmpC no deterg, Pf growth 48h, SARS PLpro yeast)
CCN1C(=NCCCOC(C)C)N[C@@H](CCc2ccccc2)[C@H](C(=O)NCCCOC(C)C)[C@H]1C	Pf growth 96h 4.7µM, Pf growth 48h 4.7µM, SARS PLpro yeast inconclusive, AmpC inh detg inconclusive
CCOc1ccc(C2C(C#N)=C(N)Oc3c2c(=O)oc2ccccc32)cc1 (centres undefined)	Pf growth 96h inconclusive
COC(=O)C1=C(C)N(c2ccc(F)c(Cl)c2)C(=O)C1	Sm TGR block 25.1µM, Pf growth 48h inconclusive
CCOc1cc(CNc2ccc(S(N)(=O)=O)cc2)ccc1OCC(=O)NC(C)(C)C	Pf growth 96h inconclusive
Cc1oc2ncn(C)c(=O)c2c1C(=O)N1CCN(c2cccc(C(F)(F)F)c2)CC1	none (no result: Pf growth 96h, AmpC no deterg, Pf growth 48h, SARS PLpro yeast)
CCOc1ccc2nc(SC3CC(=O)N(c4ccc(OC)cc4)C3=O)sc2c1 (centres undefined)	none
c1ccc2c(CN3CCN(C4CCCCC4)CC3)c[nH]c2c1	Pf growth 96h 12µM, Pf growth 48h 6.6µM, AmpC inh detg inconclusive
CCn1cc(C(=O)N2CCN(c3ccccc3F)CC2)c(=O)c2cc(S(=O)(=O)N(C)C3CCCCC3)ccc21	none (no result: Pf growth 96h, AmpC no deterg, Pf growth 48h, SARS PLpro yeast)
Cc1ccc(-c2nc(CS(=O)CC(=O)NCCc3ccc(Cl)cc3)c(C)o2)cc1 (centres undefined)	none (no result: Pf growth 96h, AmpC no deterg, Pf growth 48h, SARS PLpro yeast)
CCOc1cc(/C=C/C(=O)NCCc2ccc(S(N)(=O)=O)cc2)ccc1OCC(C)C	Pf growth 96h 0.66µM, Pf growth 48h inconclusive
N#CCCN1CCN(C(=S)c2ccc(-c3cc(Cl)ccc3Cl)o2)CC1	Pf growth 96h 5.22µM, Pf growth 48h inconclusive, AmpC inh detg inconclusive
CC(C)NC(=O)CN1CCN(C(=O)CCl)CC1	Pf growth 96h inconclusive, Sm TGR block inconclusive
c1ccc2c(CN3CCCCCCC3)c[nH]c2c1	Pf growth 48h inconclusive (no result: Pf growth 96h)

Compound activity deposited in PubChem BioAssay by National Center for Advancing Translational Sciences (NCATS).
